Pf Dd2 growth: Plasmodium falciparum Dd2 growth inhibition | P. falciparum Dd2 growth, SYBR Green, 72 h | Potency, µM (titrated, usually from 28.9 µM), usual class: inhibitors | 120,000 tested, 4.3% active; active = well fitted inhibition curve with a large enough effect; also: nearly all actives have a fitted effect of over 65% in size
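Infected erythrocytes (Dd2, 0.3% parasitemia, 2.5% hematocrit final) are added to compound in RPMI-1640/Albumax II medium, grown 72 h at 37C in low oxygen, then lysed with saponin/Triton-X containing SYBR Green and read by fluorescence.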
Numbers stand for hits; . = inactive; [ ] = remark or other dose. The sample as a whole holds a higher share of hits than the screen did.

SMILES	Pf Dd2 growth
O=C(CCc1ccccc1)N1CCC2(CC1)N=C(c1cccc(Br)c1)NO2	.
Cc1oc2ccn(Cc3cccc(F)c3)c(=O)c2c1C(=O)N(C)Cc1ccccc1	.
C=C[C@H]1CN2CC[C@H]1C[C@@H]2CNC(=O)CCCC(=O)O	.
COc1ccc(S(=O)(=O)Nc2ccc3c(c2)N(C(C)=O)CCC3)cc1F	10µM
Cc1cccc(CSc2ncc(CO)n2Cc2ccc(F)cc2)c1	.
O=C(NCc1ccccc1)c1ccc2nccn2c1	.
COc1ccc(Cn2c(=O)c3cccnc3n(Cc3cccc(OC)c3)c2=O)cc1	.
COc1ccc(CN2CCCC(CO)(CC3CC3)C2)c(F)c1 (configuration not stated)	12.6µM
COc1ccc(C2c3c(n(C)c4ccccc34)C(=O)N2CC(=O)Nc2ccccc2F)cc1 (configuration not stated)	.
COc1cccc(C(=O)N2CCC3(CC2)NC(=O)CC3C(=O)O)c1OC (configuration not stated)	.
COCCC(=O)N[C@@H]1CN(c2ccncn2)C[C@H]1CN(C)C	.
COc1ccc(CC(=O)N2CC(N(C3CCOCC3)S(C)(=O)=O)C2)cc1OC	.
COCCNC(=O)[C@H]1CCC[C@H]1NC(=O)c1ccc(OC)cc1	.
Cc1ccccc1C(=O)Nc1nnc(S(=O)(=O)N(C)Cc2ccccc2)s1	.
O=c1ccc2cc(S(=O)(=O)Nc3ccc(F)c(Cl)c3)ccc2[nH]1	.
COc1ccc(C(=O)NC2CCN(c3cn[nH]c(=O)c3)CC2)c(OC)c1	.
O=C(c1ccc(Cl)cc1)N1CCC2(CC1)C(=O)NCN2Cc1ccccc1	.
Cc1c(-c2ccccc2)n(-c2ccccc2O)c2nc3c(c(=O)n(C)c(=O)n3C)n12	3.16µM
Cc1nnc(NC(=O)c2cccn(Cc3cccc(Cl)c3)c2=O)s1	.
O=C1c2cnc(-c3ccccc3)nc2OCCN1Cc1ccccc1	.
CC(=O)Nc1ccc(NC(=O)c2nc(S(=O)(=O)Cc3ccc(F)cc3)ncc2Cl)cc1	.
COCCNC(=O)c1nc(-c2c(C)cccc2C)c2ccccn12	.
COc1cccc(NC(=O)Cn2c(=O)n(Cc3ccc(F)cc3)c(=O)c3sc4ccccc4c32)c1	.
CCNC(=O)Nc1ccc(OCC(=O)NCc2ccccc2)nc1	.
COCCNC(=O)c1nc(-c2cccnc2)c2cnccn12	.
SMILES	Pf Dd2 growth
CCOC(=O)N1CCc2c(sc3c2c(=O)n(-c2ccc(Cl)cc2)c(=O)n3CC(=O)Nc2ccccc2)C1	8.9µM
CCN(CC)CC(C)CNC(=O)c1cc(-c2ccc(Br)s2)nc2ccccc12 (configuration not stated)	11µM
COc1cccc(NC(c2nnc(-c3ccccc3)o2)c2ccc(F)cc2Cl)c1 (configuration not stated)	10µM
CCC(=O)N1CCc2cc(Br)cc(S(=O)(=O)NCCc3ccc(C)cc3)c21	.
COc1ccc2[nH]c3c(c2c1)CCNC31CCN(C(=O)Cc2cccc(F)c2)CC1	7.1µM
CCOC(=O)c1cnc2ccc(OC)cc2c1Nc1cccc(C(C)=O)c1	.
O=C(Nc1ccccc1)Nc1cccc(-c2nnc3n2CCCC3)c1	.
CCOc1cc(C2C(C(N)=O)=C(C)Nc3ncnn32)cc(Br)c1O (configuration not stated)	.
O=C(NCCc1ccccc1)N(C1CCOCC1)C1CCN(Cc2ccsc2)CC1	.
CCOc1ccc(C(=O)Nc2ccc3oc(-c4ccncc4)nc3c2)cc1	.
CC(=O)Nc1cccc(C(=O)NCCn2ccn3nc(-c4ccc(F)cc4)cc3c2=O)c1	.
Cc1ccc(C2Cn3nnc(C(=O)NCC4CC4)c3CO2)cc1 (configuration not stated)	.
O=C1CC(c2noc(-c3ccccc3OC(F)(F)F)n2)CN1C1CCCCC1 (configuration not stated)	.
CC(C)NC(=O)N1CCOc2ccc(CCC(N)=O)cc2C1	.
C1=C(c2cc(-c3cccc4cn[nH]c34)cn3cncc23)CCOC1	.
O=[S+]1([O-])NC2(CCN(Cc3ccoc3)C2)COc2ccncc21 (configuration not stated)	.
Cc1noc2c(NCCN(C)C)cc(-c3ccccn3)nc12	.
COc1ccc2nc(CO[C@H]3CN(Cc4cn(C)c5ccccc45)C[C@H]3F)[nH]c2c1	.
Cn1nccc1C(=O)N1CCC2(CC1)OC(=O)N(Cc1ccccc1C#N)C2(C)c1ccccc1 (configuration not stated)	10µM
Cc1ccc(NC(=O)C2CCN(S(=O)(=O)c3cccs3)CC2)cc1	.
O=C1[C@@H]2C[C@@H](CN2Cc2ccc(Cl)cc2)Oc2ccccc2N1CC1CC1	12.6µM
Cc1cccc(C)c1OCCn1c(C2CC(=O)N(Cc3ccc(F)cc3)C2)nc2ccccc21 (configuration not stated)	2.5µM
CNC(=O)c1ccc(CN2CCCC(CCc3ccccc3C(F)(F)F)C2)o1 (configuration not stated)	7.9µM
Cc1nn(-c2ccccc2)c2c1N(CCCC(=O)NCc1ccc(Cl)cc1)C(=O)CS2	.
CC1(C)CC(CCNc2ncncn2)(c2ccccc2)CCO1 (configuration not stated)	.
SMILES	Pf Dd2 growth
O[C@]12CCNC[C@H]1CN(Cc1ccc(C(F)(F)F)cc1F)CC2	.
CCCCS(=O)(=O)N1CCc2nc(N3CCc4ccccc4C3)[nH]c(=O)c2CC1	.[5.79 µM]
O=c1c2c(CO)c(-c3ccc(F)cc3)nn2ccn1CCc1ccccc1	.
COCC(=O)N1CCc2nc(N(C)CCc3ccncc3)[nH]c(=O)c2CC1	.[5.79 µM]
COCCN1Cc2[nH]nc(-c3ccsc3)c2CC1=O	.
CS(=O)(=O)c1ccc(CN2C[C@@H](F)[C@@H](OCc3nc4ccccc4[nH]3)C2)cc1	.
CCc1ccc(C(=O)c2cn(CC(=O)Nc3ccc(Cl)cc3)c3cc4c(cc3c2=O)OCO4)cc1	.
O=C(CCc1ccc2c(c1)CN(C(=O)CN1CCCC1=O)CCO2)NCC1CC1	.
COc1ccc(C(=O)NC[C@H]2O[C@@H](CC(=O)N3CCN(c4ccccc4)CC3)[C@H](O)[C@@H]2O)cc1	.
COCc1noc(CC2CCOC3(CCN(C(=O)c4n[nH]c5ccccc45)CC3)C2)n1 (configuration not stated)	.

Assay outcomes (PubChem BioAssay)
